This is an account of results in PubChem BioAssay (NCATS).

Test [1] is described as follows: Quantitative High-Throughput drug screen in 47 multiple myeloma cell lines against the NCATS MIPE library collection: KMS28BM_JCRB cell viability assay (AID 1919874). Also: nearly all actives have a fitted effect of over 35% in size. Also: potency is read from the fitted curve at half-maximal effect. The method in brief:
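ATP-based luminescence (CellTiter-Glo, 5 min RT incubation) quantified surviving cells following two days' treatment with MIPE 4.0 agents at 37 °C, 5% CO2.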

Test [2] is described as follows: qHTS drug screen for cell cycle checkpoint inhibitors in PARPi-resistant BRCA-mutant ovarian cancer cell lines. (AID 1963452; calls by dose curve). As to conditions: PEO1/OlaR viability, CellTiter-Glo luminescence, 96 h, stronger effect = lower value. Put shortly:
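PEO1, PEO4 and PEO1/OlaR ovarian cancer cells, 600 per well, exposed 96 h at 37C to a dilution series. Viability read by CellTiter-Glo luminescence, normalized to DMSO and empty wells; activity summarized as Z-AUC.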

Where [3] appears, read: measured here: PEO1 parental Z-AUC.

Structures are written as SMILES. Inconclusive results are not listed. Activity calls are given as the source filed them. Unless noted, calls follow the shape of the dose curve; as a rule, active = well fitted cell-killing curve with a large enough effect; inconclusive = small, poorly fitted or top-dose-only effect, or effect the other way; inactive = no such curve, though single readings can be large or run the other way.

Regarding `Nc1ccc(C(=O)Nc2cccc(-c3nc(N4CCOCC4)c4oc5ncccc5c4n3)c2)cn1`, in test [1], the Potency is 26.4 µM (active). Besides, the Z-AUC was 0.0788 (inactive) in test [2], -0.164 in test [2] (setting [3]) and 0.731 in test [2] (measured here: PEO4 Z-AUC).
Take `CC(=O)O[C@H]1C[C@@H]2CC[C@H]3[C@H]4C[C@H]([N+]5(C)CCCCC5)[C@@H](OC(C)=O)[C@@]4(C)CC[C@@H]3[C@@]2(C)C[C@H]1N1CCCCC1`: the Potency entry in test [1] was “inactive”.
As for `CN1CCCN(C(=O)c2cccc(-c3ccc(C=C4C(=O)Nc5ccc(Cl)cc54)o3)c2)CC1`, the Potency in test [1] was 10.5 µM (active).
Take `C[C@H](NC(=O)C(C#N)=Cc1cccc(Br)n1)c1ccccc1`: the Potency in test [1] was 7.43 µM (active).
Consider `C[C@H](NC(=O)Cc1cc(F)cc(F)c1)C(=O)N[C@H](C(=O)OC(C)(C)C)c1ccccc1`, for which the Potency result in test [1] is “inactive”. For the same compound, the values for the Z-AUC in test [2], in test [2] (setting [3]) and in test [2] (measured here: PEO4 Z-AUC) were -0.609 (inactive), -0.43 and -0.265, respectively.
On to `O=[N+]([O-])c1cn2c(n1)OC[C@@H](OCc1ccc(OC(F)(F)F)cc1)C2`, for which the Potency result in test [1] was “inactive”.
In the case of `CC(C)(N)c1ccc(-c2nc3ccccc3nc2-c2ccccc2)cc1`, the Potency in test [1] was 26.4 µM (active). The Z-AUC was 0.345 (inactive) in test [2], 0.18 in test [2] (setting [3]) and 0.291 in test [2] (measured here: PEO4 Z-AUC).
On to `C[C@@H]1C(=O)O[C@H]2CC34[C@H]5C[C@@H](C(C)(C)C)C36[C@H](OC(=O)[C@@H]6O)O[C@@]4(C(=O)O5)[C@]21O` (some centres undefined), for which the Potency entry in test [1] is “inactive”. The Z-AUC is 0.793 (inactive) in test [2], 0.5 in test [2] (setting [3]) and 0.284 in test [2] (measured here: PEO4 Z-AUC).
With `COc1cc(C(C)C)c(Oc2cnc(NC(CO)CO)nc2N)cc1I`, the Potency entry in test [1] was “inactive”. Moreover, the results for the Z-AUC in test [2], in test [2] (setting [3]) and in test [2] (measured here: PEO4 Z-AUC) were 0.743 (inactive), 1.44 and 1.02, respectively.
Consider `CCN(CC)Cc1ccc2cc(COC(=O)Nc3ccc(C(=O)NO)cc3)ccc2c1`, for which, in test [1], the Potency was 0.418 µM (active).
Regarding `N#Cc1cc(NC(=O)Nc2nnc(-c3ccncc3)s2)ccc1-c1cn[nH]c1`, the Potency entry in test [1] was “inactive”. Also, the values for the Z-AUC in test [2], in test [2] (setting [3]) and in test [2] (measured here: PEO4 Z-AUC) were -0.0161 (inactive), 0.0346 and 0.15, respectively.
